# In the library only some 8% were active in any assay of this set; here they are far more common.
# Coupling enz: qHTS Assay for Inhibitors of Fructose-1,6-bisphosphate Aldolase from Giardia Lamblia: Coupling assay counterscreen; AID 2472, 2010; activity change, negative = inhibition, % at 58.2 µM, hits read low; coupling enzyme system counterscreen, AmpLite Red fluorescence; 290,000 compounds, 0.67% hits; in the data active = activity change below about -30%
#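 Coupling enzymes only (glyceraldehyde-3-phosphate) + compound, at 57.5 uM final, 10 min RT; add substrate/coupling/AmpLite Red mix, 20 min RT; fluorescence ex 525/em 598 nm. Actives flag coupling-system interference.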
# ELG1 repair inh: qHTS screen for small molecules that inhibit ELG1-dependent DNA repair in human embryonic kidney (HEK293T) cells expressing luciferase-tagged ELG1. 330,000 compounds, 2.3% hits. Potency, µM (top dose mostly 46.1 µM), hits mostly inhibitors. HEK293T ELG1-luciferase reporter, luminescence, 16 h; DNA damage induced by 5-fluorouridine; also: nearly all actives have a fitted effect of over 55% in size
#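 In this reporter screen, reduction of luminescence relative to DMSO vehicle indicated activity. Compounds and 5-fluorouridine were added together to 2,000 cells per well, incubated for 16 hr at 37 °C, then developed with ONE-Glo.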
# TSHR antagonist: Antagonists of the Thyroid Stimulating Hormone Receptor: HTS campaign | activity change, negative = inhibition, % at 11.5 µM | AID 504810, 2011 | Thyrotropin receptor (Homo sapiens), P16473 | 330,000 compounds, 0.2% hits | TSHR-expressing cells, TSH-stimulated cAMP HTRF, 2 h; stronger effect = lower value;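 active = activity change below a set negative limit, meaning inhibition stronger than a set level, cut at about -70% in these data; inconclusive = activity change between two set negative limits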
#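 Read-out is FRET at 665 nm (cryptate excitation 337 nm) from a cryptate-tagged anti-cAMP antibody, competed by cell cAMP against cAMP-d2. Compounds are tested on freshly harvested TSHR cells challenged with 4nM TSH (EC80) for 2 hours at 37 deg C.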
# RORgamma inh: qHTS for inhibitors of ROR gamma transcriptional activity | Drosophila S2 Gal4-RORgamma UAS-luciferase reporter, 20 h | Potency, µM (series often up to 53.6 µM), actives largely listed as inhibitors | 310,000 compounds, 5.4% hits | AID 2551, 2010; also: nearly all actives have a fitted effect of over 60% in size
#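 Read-out: Photinus luciferase luminescence; inhibitors lower reporter signal. Insect Schneider cells with Gal4-ROR gamma fusion under metallothionein promoter, UAS reporter; 700 uM final copper sulfate induction, 20 hr, ambient temperature.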
# VP16 counter: VP16 counterscreen qHTS for inhibitors of ROR gamma transcriptional activity | 310,000 compounds, 3.5% hits | Drosophila S2 Gal4-VP16 UAS-luciferase, luminescence, 20 h | Potency, µM (top dose mostly 53.6 µM), usual class: inhibitors;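 also: Gal4-VP16 expression switched on by copper sulfate through the metallothionein promoter; nearly all actives have a fitted effect of over 50% in size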
# Hits are given with their value; n = inactive; u = inconclusive; x = not tested or not shown; [ ] = remark or other dose. Unless noted, calls follow the shape of the dose curve; as a rule, active = well fitted curve in the direction sought with a large enough effect; inconclusive = small, poorly fitted or top-dose-only effect, or another doubt; inactive = no such curve, though single readings can be large; an effect the other way counts as inactive or inconclusive.
SMILES,Coupling enz,ELG1 repair inh,TSHR antagonist,RORgamma inh,VP16 counter
CN(C)c1ccc(S(=O)(=O)N2CCCCC2)cc1NC(=O)CCNC(=O)c1ccco1,x,n,n,x,x
CC(C)(C)CC(=O)N1CCC(c2nc3c(nnn3Cc3c(F)cccc3Cl)c(=O)[nH]2)CC1,n,16µM,n,n,n
CC1CCCN(S(=O)(=O)c2ccc(C(=O)Nc3nnc(-c4ccco4)o3)cc2)C1 (stereo not given),n,u,n,1.12µM,0.501µM
CC(=O)c1cccc(N/C=C\C(=O)c2ccc(C)cc2)c1,n,u,n,2.2µM,8.9µM
COc1cc(-c2nc3ccccn3c2NCC2CCCO2)ccc1O (stereo not given),n,n,n,14.1µM,n
O=C(Cc1c[nH]c2ccccc12)NCc1ccc2c(c1)OCO2,n,12µM,n,n[10 µM],n
Cc1cccc(C2c3[nH]c4ccccc4c3CCN2Cc2cccn2-c2ncccn2)c1 (stereo not given),n,u,n,u,u
CCOc1ccc(CNC(=O)C(=O)c2cn(CC(=O)N3CCOCC3)c3ccccc23)cc1OC,x,n,n,n,n
Cc1cccc(C)c1-n1c(C)cc(/C=N/NC(N)=S)c1C,n,n,n,0.89µM,0.79µM
S=c1[nH]nc(COc2ccccc2)n1/N=C/c1cccc(Cl)c1Cl,n,n,n,u,u
CC(C(=O)Nc1ccccc1-c1ccccc1)N(C)Cc1nc2ccccc2c(=O)[nH]1 (stereo not given),n,u,n,14.1µM,n
O=C(NC(=S)NCc1ccccc1)c1cccc(Cl)c1,n,n,n,6.3µM,7.1µM
Cc1ccc(NNC(=O)c2cc(C(C)(C)C)nn2Cc2ccccc2)cc1,n,u,n,u,17.8µM
Cc1cccc(CNc2cc(-c3ccoc3)ncn2)c1,n,x,x,n,n
Cn1c(/C=N/O)nc2ccccc21,n,n,n,n,n
COc1ccc(C)cc1Nc1n[n+](-c2ccccc2)c(-c2cc(OC)c(OC)cc2Br)s1,n,n,n,10µM,u
S=C(Nc1ccc2[nH]ccc2c1)NC1CCCCC1,n,u,n,11µM,n
NC1=NN=C(c2ccc3c(c2)OCCO3)CS1,n,u,n,10µM,10µM
O=C(Nc1ccccc1Cl)C1CCCN(c2ncnc3c2nc2n3CCCCC2)C1 (stereo not given),n,u,n,n,n
Cc1occc1C(=O)NNC(=S)NC(=O)COc1ccc(Cl)cc1Cl,x,u,n,16µM,u
COc1ccccc1NC(=O)C1CCCN(c2ncnc3c2nc2n3CCCCC2)C1 (stereo not given),n,21µM,n,n,n
O=C1[C@@H]2CSCN2C(=O)CN1Cc1c(F)cccc1Cl,n,n,n,n,n
S=C1NC[C@H](CC2CCCCC2)N1CCc1cccc2ccccc12,n,n,n,0.251µM,0.631µM
O=C(O)Cn1c(C(=O)Nc2nc(-c3ccccc3Cl)cs2)cc2ccccc21,n,x,x,n,n
NC(=S)NNc1c(F)c(F)c(F)c(F)c1F,n,n,n,13µM,u
SMILES,Coupling enz,ELG1 repair inh,TSHR antagonist,RORgamma inh,VP16 counter
COC(=O)NCc1ccc2c(c1)OCO2,n,n,n,n,n
CCc1nn(C(C)C(=O)N2CCN(c3ccc(OC)cc3)CC2)c(=O)c2cc3occc3n12 (stereo not given),n,n,n,n,n
Cc1c(NC(=O)/C(C#N)=C/c2ccc(-c3ccc(Cl)c(Cl)c3)o2)c(=O)n(-c2ccccc2)n1C,n,21µM,n,n,n
Cc1ccc(NC2=C(Cl)C(=O)OC2OC(=O)c2ccco2)cc1 (stereo not given),n,n,n,11µM,n
Cn1c(N)c(C(=O)COC(=O)/C=C/c2ccc(Cl)c(Cl)c2)c(=O)n(C)c1=O,x,n,n,x,x
COc1ccc(OCC(=O)NNC(=S)NC(=O)c2ccc([N+](=O)[O-])cc2)cc1,n,n,n,5.6µM,5.6µM
CCCCC(=O)Nc1nc(C)c(-c2csc(Nc3cc(OC)ccc3OC)n2)s1,n,18µM,n,n,n
CNC(=O)NC(=S)NC(=O)c1cccc(Cl)c1,n,n,n,14µM,n[10 µM]
C=C1C(=O)OC2C=C(C)CCC=C(C)CCC12 (stereo not given),n,x,x,u,u
Cc1ccc(NC(=S)NC(=O)C2CCC2)cc1C,n,u,n,2.2µM,2.8µM
O=C(NN=C1CCCCC1)c1ccccc1-n1cccc1,n,u,n,n,n
FC(F)(F)c1ccccc1-c1nc(Nc2ccncc2)c2ccccc2n1,n,x,x,11µM,u
COC(=O)/C=C1/S/C(=N/NC(=O)c2ccccc2C)NC1=O,n,n,n,u,u
Cc1ccc2nc(-c3ccccn3)oc2c1,n,u,n,10µM,u
O=C1Nc2ccccc2C12Nc1ccccc1-c1nc3ccccc3n12 (stereo not given),n,15µM,n,u,n
CC(c1ccncn1)N(C)Cc1nc(-c2ccc(C(F)(F)F)cc2)no1 (stereo not given),n,n,n,3.2µM,7.1µM
Cc1nc2ccccc2n1CC(O)COc1ccc(Br)cc1 (stereo not given),n,u,n,u,14.1µM
Cc1ccc(-c2nnc(SCC(=O)N/N=C/c3ccc(C)s3)n2-c2ccccc2)cc1,n,23µM,n,u,u
O=C(O)c1c(NC(=O)N2CCOCC2)sc2c1CCCC2,n,u,n,n,n
CCCn1c(=S)[nH]c2cc(C(=O)N(CCO)Cc3ccccc3)ccc2c1=O,x,n,n,13µM,u
CC(C)(C)Nc1nc(Oc2ccc(=O)n(-c3ccccc3)n2)nc(N2CCOCC2)n1,n,n,n,n,n
CCCCCC(=O)N/N=C/c1ccccc1[N+](=O)[O-],n,u,n,n,n
O=C(N/N=C/c1ccccc1O)c1ccc2c(c1)OCO2,n,u,n,0.562µM,1.78µM
CCOC(=O)C1=C(CSc2nc(-c3ccncc3)ccc2C#N)OC(N)=C(C#N)C1c1cccnc1 (stereo not given),n,u,n,n,n
